Test results as given in the supplement of paper PMC8728848.
Shown is part of a subset that was picked to be rich in the strongest signals.

What was measured:
Assay in all cases: glycan array binding signal (z-score within array); higher = stronger binding
Conditions in all cases: glycan notation: IUPAC condensed, linker removed
Fuc(a1-2)Gal = biological target: Fuc(a1-2)Gal
How it was run: (§1)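 From the Consortium for Functional Glycomics database, 3228 arrays were curated, keeping only those whose protein sequence was available. Binding is given as a within-array Z-score averaged across arrays sharing a protein sequence and across linkers. Negative Z-scores can be read as non-binding.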

Fuc(a1-2)Gal(b1-3)GalNAc = biological target: Fuc(a1-2)Gal(b1-3)GalNAc
How it was run: as §1

[1] = biological target: Fuc(a1-2)Gal(b1-4)GlcNAc(b1-2)[Fuc(a1-2)Gal(b1-4)GlcNAc(b1-4)]Man(a1-3)[Fuc(a1-2)Gal(b1-4)GlcNAc(b1-2)Man(a1-6)]Man(b1-4)GlcNAc(b1-4)GlcNAc
How it was run: as §1

[2] = biological target: Fuc(a1-2)Gal(b1-4)GlcNAc6S
How it was run: as §1

[3] = biological target: Fuc(a1-2)Gal6S(b1-3)GlcNAc6S
How it was run: as §1

[4] = biological target: Fuc(a1-2)[Gal(a1-3)]Gal(b1-3)GlcNAc(b1-2)Man(a1-3)[Fuc(a1-2)[Gal(a1-3)]Gal(b1-3)GlcNAc(b1-2)Man(a1-6)]Man(b1-4)GlcNAc(b1-4)[Fuc(a1-6)]GlcNAc
How it was run: as §1

[5] = biological target: Fuc(a1-2)[Gal(a1-3)]Gal(b1-3)GlcNAc(b1-3)GalNAc
How it was run: as §1

[6] = biological target: Fuc(a1-2)[Gal(a1-4)]Gal(b1-4)GlcNAc
How it was run: as §1

[7] = biological target: Fuc(a1-2)[GalNAc(a1-3)]Gal(b1-4)[Fuc(a1-3)]GlcNAc(b1-3)GalNAc
How it was run: as §1

Fuc(b1-3)GlcNAc = biological target: Fuc(b1-3)GlcNAc
How it was run: as §1

Gal(a1-2)Gal = biological target: Gal(a1-2)Gal
How it was run: as §1

Gal(a1-3)Gal = biological target: Gal(a1-3)Gal
How it was run: as §1

Gal(a1-3)Gal(b1-4)GlcNAc = biological target: Gal(a1-3)Gal(b1-4)GlcNAc
How it was run: as §1

[8] = biological target: Gal(a1-3)[Gal(a1-4)]Gal(b1-4)GlcNAc
How it was run: as §1

[9] = biological target: Gal(a1-4)Gal(b1-3)GlcNAc(b1-2)Man(a1-3)[Gal(a1-4)Gal(b1-3)GlcNAc(b1-2)Man(a1-6)]Man(b1-4)GlcNAc(b1-4)GlcNAc
How it was run: as §1

Gal(b1-2)Gal = biological target: Gal(b1-2)Gal
How it was run: as §1

Gal(b1-3)Gal(b1-4)GlcNAc = biological target: Gal(b1-3)Gal(b1-4)GlcNAc
How it was run: as §1

Gal(b1-3)GalNAc = biological target: Gal(b1-3)GalNAc
How it was run: as §1

[10] = biological target: Gal(b1-3)GalNAc(a1-3)[Fuc(a1-2)]Gal(b1-4)GlcNAc
How it was run: as §1

[11] = biological target: Gal(b1-3)GalNAc(b1-4)Gal(b1-4)Glc
How it was run: as §1

[12] = biological target: Gal(b1-3)GlcNAc(b1-6)Gal(b1-4)GlcNAc
How it was run: as §1

Gal(b1-3)GlcNAc6S = biological target: Gal(b1-3)GlcNAc6S
How it was run: as §1

[13] = biological target: Gal(b1-3)[GlcNAc(b1-6)]GalNAc
How it was run: as §1

[14] = biological target: Gal(b1-4)GlcNAc(a1-6)Gal(b1-4)GlcNAc
How it was run: as §1

[15] = biological target: Gal(b1-4)GlcNAc(b1-2)Man(a1-3)[Gal(b1-4)GlcNAc(b1-2)Man(a1-6)][GlcNAc(b1-4)]Man(b1-4)GlcNAc(b1-4)[Fuc(a1-6)]GlcNAc
How it was run: as §1

[16] = biological target: Gal(b1-4)GlcNAc(b1-2)Man(a1-3)[Man(a1-6)]Man(b1-4)GlcNAc(b1-4)GlcNAc
How it was run: as §1

[17] = biological target: Gal(b1-4)GlcNAc(b1-3)Gal(b1-3)GlcNAc
How it was run: as §1

[18] = biological target: Gal(b1-4)GlcNAc(b1-3)Gal(b1-4)GlcNAc(b1-3)Gal(b1-4)GlcNAc(b1-3)Gal(b1-4)GlcNAc(b1-2)[Gal(b1-4)GlcNAc(b1-3)Gal(b1-4)GlcNAc(b1-3)Gal(b1-4)GlcNAc(b1-3)Gal(b1-4)GlcNAc(b1-6)]Man(a1-6)[Gal(b1-4)GlcNAc(b1-3)Gal(b1-4)GlcNAc(b1-3)Gal(b1-4)GlcNAc(b1-3)Gal(b1-4)GlcNAc(b1-2)Man(a1-3)]Man(b1-4)GlcNAc(b1-4)[Fuc(a1-6)]GlcNAc
How it was run: as §1

Gal6P(b1-4)GlcNAc = biological target: Gal6P(b1-4)GlcNAc
How it was run: as §1

Gal6S(b1-3)GlcNAc = biological target: Gal6S(b1-3)GlcNAc
How it was run: as §1

Gal6S(b1-4)GlcNAc = biological target: Gal6S(b1-4)GlcNAc
How it was run: as §1

[19] = biological target: GalNAc(a1-3)GalNAc(b1-3)Gal(a1-4)Gal(b1-4)GlcNAc
How it was run: as §1

GalNAc(b1-3)Gal = biological target: GalNAc(b1-3)Gal
How it was run: as §1

GalNAc(b1-4)GlcNAc6S = biological target: GalNAc(b1-4)GlcNAc6S
How it was run: as §1

[20] = biological target: Glc(a1-4)Glc(a1-4)Glc(a1-4)Glc
How it was run: as §1

Glc(a1-6)Glc(a1-6)Glc = biological target: Glc(a1-6)Glc(a1-6)Glc
How it was run: as §1

[21] = biological target: Glc(a1-6)Glc(a1-6)Glc(a1-6)Glc
How it was run: as §1

[22] = biological target: GlcNAc(a1-4)Gal(b1-4)GlcNAc(b1-3)Gal(b1-4)[Fuc(a1-3)]GlcNAc(b1-3)Gal(b1-4)[Fuc(a1-3)]GlcNAc
How it was run: as §1

[23] = biological target: GlcNAc(a1-6)Gal(b1-4)GlcNAc
How it was run: as §1

[24] = biological target: GlcNAc(b1-2)[GlcNAc(b1-6)]Man(a1-6)[GlcNAc(b1-2)Man(a1-3)]Man(b1-4)GlcNAc(b1-4)GlcNAc
How it was run: as §1

[25] = biological target: GlcNAc(b1-2)[GlcNAc(b1-6)]Man(a1-6)[GlcNAc(b1-4)][GlcNAc(b1-2)Man(a1-3)]Man(b1-4)GlcNAc(b1-4)GlcNAc
How it was run: as §1

[26] = biological target: GlcNAc(b1-3)Gal(b1-4)GlcNAc(b1-3)Gal(b1-4)GlcNAc(b1-3)GalNAc
How it was run: as §1

GlcNAc(b1-4)GlcNAc = biological target: GlcNAc(b1-4)GlcNAc
How it was run: as §1

[27] = biological target: GlcNAc(b1-4)GlcNAc(b1-4)GlcNAc(b1-4)GlcNAc(b1-4)GlcNAc
How it was run: as §1

[28] = biological target: GlcNAc(b1-6)Gal(b1-4)GlcNAc
How it was run: as §1

[29] = biological target: GlcNAc6S(b1-3)Gal(b1-4)GlcNAc
How it was run: as §1

[30] = biological target: Man(a1-2)Man(a1-2)Man(a1-6)[Man(a1-3)]Man
How it was run: as §1

[31] = biological target: Man(a1-2)Man(a1-3)[Man(a1-2)Man(a1-6)]Man(a1-6)[Man(a1-2)Man(a1-2)Man(a1-3)]Man
How it was run: as §1

[32] = biological target: Man(a1-3)[Man(a1-6)]Man(a1-6)[Man(a1-2)Man(a1-3)]Man(b1-4)GlcNAc(b1-4)GlcNAc
How it was run: as §1

[33] = biological target: Neu5Ac(a2-3)Gal(b1-4)GlcNAc(b1-2)Man
How it was run: as §1

[34] = biological target: Neu5Ac(a2-3)Gal(b1-4)GlcNAc(b1-3)Gal(b1-4)GlcNAc(b1-2)Man(a1-3)[Neu5Ac(a2-3)Gal(b1-4)GlcNAc(b1-3)Gal(b1-4)GlcNAc(b1-2)Man(a1-6)]Man(b1-4)GlcNAc(b1-4)GlcNAc
How it was run: as §1

[35] = biological target: Neu5Ac(a2-3)Gal(b1-4)GlcNAc(b1-6)[Neu5Ac(a2-3)Gal(b1-3)]GalNAc
How it was run: as §1

[36] = biological target: Neu5Ac(a2-3)Gal(b1-4)GlcNAc6S
How it was run: as §1

Neu5Ac(a2-6)Gal = biological target: Neu5Ac(a2-6)Gal
How it was run: as §1

[37] = biological target: Neu5Ac(a2-6)Gal(b1-4)GlcNAc(b1-2)Man(a1-3)[Neu5Ac(a2-6)Gal(b1-4)GlcNAc(b1-2)Man(a1-6)]Man(b1-4)GlcNAc(b1-4)[Fuc(a1-6)]GlcNAc
How it was run: as §1

[38] = biological target: Neu5Ac(a2-6)Gal(b1-4)GlcNAc(b1-3)Gal(b1-4)GlcNAc(b1-6)[Gal(b1-3)]GalNAc
How it was run: as §1

[39] = biological target: Neu5Ac(a2-6)Gal(b1-4)GlcNAc(b1-6)[Gal(b1-3)]GalNAc
How it was run: as §1

[40] = biological target: Neu5Gc(a2-3)Gal(b1-3)[Fuc(a1-4)]GlcNAc
How it was run: as §1

B1: VLRB.aGPA.23-GCN4-biotin (Petromyzon marinus) (protein)
chain: ACPSQCSCSGTEVNCAGKSLASVPAGIPTTTRVLYLNSNQITKLEPGVFDRLANLRELHLWGNQLVSLPPGVFDNLANLEKLWLNSNQLTSLPAGLFDRLVNLEHLGLCCMKLTELPSGAFDKLTRLKQLGLDQNQLKSIPDGAFARLPSLTHVWLHTNPWDCQCTDILYLSGWVAQHSSIVGEGWPWRHSPDSAKCSGTNTPVRAVTEASTSPSKCP
**Q.** What does the source list for B1?
**A.** glycan array binding signal (z-score) (Fuc(a1-2)Gal): 13.2; glycan array binding signal (z-score) (Fuc(a1-2)Gal(b1-3)GalNAc): 12.6; glycan array binding signal (z-score) [1]: -0.082; glycan array binding signal (z-score) [2]: -0.082; glycan array binding signal (z-score) [3]: -0.055; glycan array binding signal (z-score) [4]: -0.07; glycan array binding signal (z-score) [5]: -0.083; glycan array binding signal (z-score) [6]: -0.066; glycan array binding signal (z-score) [7]: 0.368; glycan array binding signal (z-score) (Fuc(b1-3)GlcNAc): -0.075; glycan array binding signal (z-score) (Gal(a1-2)Gal): 0.157; glycan array binding signal (z-score) (Gal(a1-3)Gal): -0.08; glycan array binding signal (z-score) (Gal(a1-3)Gal(b1-4)GlcNAc): -0.079; glycan array binding signal (z-score) [8]: -0.069; glycan array binding signal (z-score) [9]: -0.073; glycan array binding signal (z-score) (Gal(b1-2)Gal): 3.68; glycan array binding signal (z-score) (Gal(b1-3)Gal(b1-4)GlcNAc): 0.046; glycan array binding signal (z-score) (Gal(b1-3)GalNAc): 0.232; glycan array binding signal (z-score) [10]: -0.083; glycan array binding signal (z-score) [11]: 0.519; glycan array binding signal (z-score) [12]: -0.077; glycan array binding signal (z-score) (Gal(b1-3)GlcNAc6S): -0.09; glycan array binding signal (z-score) [13]: -0.079; glycan array binding signal (z-score) [14]: -0.077; glycan array binding signal (z-score) [15]: -0.081; glycan array binding signal (z-score) [16]: -0.076; glycan array binding signal (z-score) [17]: -0.071; glycan array binding signal (z-score) [18]: -0.071; glycan array binding signal (z-score) (Gal6P(b1-4)GlcNAc): -0.084; glycan array binding signal (z-score) (Gal6S(b1-3)GlcNAc): 0.341; glycan array binding signal (z-score) (Gal6S(b1-4)GlcNAc): -0.083; glycan array binding signal (z-score) [19]: -0.076; glycan array binding signal (z-score) (GalNAc(b1-3)Gal): -0.076; glycan array binding signal (z-score) (GalNAc(b1-4)GlcNAc6S): -0.082; glycan array binding signal (z-score) [20]: -0.064; glycan array binding signal (z-score) (Glc(a1-6)Glc(a1-6)Glc): -0.077; glycan array binding signal (z-score) [21]: -0.076; glycan array binding signal (z-score) [22]: -0.069; glycan array binding signal (z-score) [23]: -0.087; glycan array binding signal (z-score) [24]: -0.079; glycan array binding signal (z-score) [25]: -0.085; glycan array binding signal (z-score) [26]: -0.084; glycan array binding signal (z-score) (GlcNAc(b1-4)GlcNAc): -0.088; glycan array binding signal (z-score) [27]: -0.086; glycan array binding signal (z-score) [28]: -0.084; glycan array binding signal (z-score) [29]: -0.08; glycan array binding signal (z-score) [30]: -0.059; glycan array binding signal (z-score) [31]: -0.081; glycan array binding signal (z-score) [32]: 0.041; glycan array binding signal (z-score) [33]: -0.068; glycan array binding signal (z-score) [34]: -0.005; glycan array binding signal (z-score) [35]: -0.087; glycan array binding signal (z-score) [36]: -0.079; glycan array binding signal (z-score) (Neu5Ac(a2-6)Gal): -0.082; glycan array binding signal (z-score) [37]: -0.074; glycan array binding signal (z-score) [38]: -0.072; glycan array binding signal (z-score) [39]: -0.077; glycan array binding signal (z-score) [40]: -0.074
